# Measured values from PubChem BioAssay (EPA / NIEHS).
# Results filed as inconclusive are left out. The source made the active and inactive calls. The calls were made as follows, unless noted: active = hit-call score of the fitted dose curve at least 0.9, where 1 is the maximum; inconclusive = response in the unintended direction; inactive = score below 0.9.
# Tested on: not listed separately
# Assay: TOX21_PR_BLA_Followup_Antagonist_viability: Viability Assessment in the Tox21 HEK293 Progesterone Receptor (PR) Antagonism Beta-lactamase Follow-Up Assay (AID 2283936);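 also: cells exposed to compound with R5020 agonist for 16 h; hits lower the luminescence signal meaning cytotoxicity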
# Method in brief: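 PR-UAS-bla HEK293T cells in medium with 2% charcoal-stripped FBS were treated with compounds plus R5020 for 16 hr at 37C. After the beta-lactamase read, CellTiter-Glo was added to the same wells and luminescence read after 30 min at room temperature.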
row,SMILES,outcome
1,O=C(CBr)Nc1ccc(Cl)cc1C(=O)c1ccccc1F,inactive
2,CC1COC2(c3ccccc3Cl)c3cc(Cl)ccc3NC(=O)CN12 (stereo not drawn),inactive
3,O=C1CN=C(c2ccccc2)c2cc(Cl)ccc2N1CC1CC1,inactive
4,Nc1ccc(Cl)cc1C(=O)c1ccccc1F,inactive
5,C[C@]12Cc3cn[nH]c3C[C@@H]1CC[C@@H]1[C@@H]2CC[C@@]2(C)[C@H]1CC[C@]2(C)O,inactive
6,C[C@]12CC[C@H]3[C@@H](CCC4=CC(=O)CC[C@@H]43)[C@@H]1CC[C@@H]2OC(=O)CCc1ccco1,inactive
7,C[C@]12CC[C@H]3[C@@H](CCC4=CC(=O)CC[C@@H]43)[C@@H]1CC[C@@H]2OC(=O)CCC1CCCCC1,inactive

# Target: PGR (gene 5241) (UniProt P06401)
# Assay: TOX21_PR_LUC_Followup_Antagonist: Tox21 HEK293 Progesterone Receptor (PR) Antagonism Luciferase Follow-Up Assay (AID 2283938);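 also: curve fitted upward as signal gain over DMSO baseline despite antagonist label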
# Method in brief: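 Luminescence from ONE-Glo reagent, measured after 30 min at room temperature, served as readout. Cells (HEK293 carrying PR-A-luc) had been treated 16 h at 37C with DMSO-dissolved compounds. Activity was fitted against DMSO controls.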
# Sequence of PGR (gene 5241) (P06401 whole entry, looked up): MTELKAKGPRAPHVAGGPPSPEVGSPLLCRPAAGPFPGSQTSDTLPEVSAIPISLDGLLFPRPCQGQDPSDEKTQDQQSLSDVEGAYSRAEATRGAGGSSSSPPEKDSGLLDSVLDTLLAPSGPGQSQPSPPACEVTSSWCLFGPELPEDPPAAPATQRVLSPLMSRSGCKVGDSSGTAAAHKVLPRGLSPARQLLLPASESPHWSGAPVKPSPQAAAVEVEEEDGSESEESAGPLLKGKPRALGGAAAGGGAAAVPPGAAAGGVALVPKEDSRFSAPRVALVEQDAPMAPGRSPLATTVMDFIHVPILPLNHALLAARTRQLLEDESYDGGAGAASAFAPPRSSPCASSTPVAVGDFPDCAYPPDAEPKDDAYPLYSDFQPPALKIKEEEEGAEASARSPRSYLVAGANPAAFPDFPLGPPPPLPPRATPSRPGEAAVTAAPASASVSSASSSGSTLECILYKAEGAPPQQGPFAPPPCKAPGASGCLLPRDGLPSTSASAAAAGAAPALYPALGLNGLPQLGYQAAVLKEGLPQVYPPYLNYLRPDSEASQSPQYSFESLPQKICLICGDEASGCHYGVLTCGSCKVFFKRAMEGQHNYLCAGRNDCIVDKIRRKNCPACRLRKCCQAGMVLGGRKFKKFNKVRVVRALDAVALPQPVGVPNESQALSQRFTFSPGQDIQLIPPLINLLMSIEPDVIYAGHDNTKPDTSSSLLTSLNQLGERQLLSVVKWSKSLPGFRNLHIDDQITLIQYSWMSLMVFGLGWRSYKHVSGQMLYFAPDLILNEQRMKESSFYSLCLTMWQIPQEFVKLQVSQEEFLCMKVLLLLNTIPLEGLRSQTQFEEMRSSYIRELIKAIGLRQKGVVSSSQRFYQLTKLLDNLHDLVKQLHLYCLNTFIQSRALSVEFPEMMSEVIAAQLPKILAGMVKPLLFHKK
row,SMILES,outcome
1,CCC(=O)O[C@@H]1C=C2CCC3C(CCC4(C)C3CC[C@@H]4OC(=O)CC)C2CC1 (stereo partly drawn),inactive
2,O=C(CBr)Nc1ccc(Cl)cc1C(=O)c1ccccc1F,inactive
3,CC1COC2(c3ccccc3Cl)c3cc(Cl)ccc3NC(=O)CN12 (stereo not drawn),inactive
4,O=C1CN=C(c2ccccc2)c2cc(Cl)ccc2N1CC1CC1,inactive
5,Nc1ccc(Cl)cc1C(=O)c1ccccc1F,inactive
6,C[C@]12Cc3cn[nH]c3C[C@@H]1CC[C@@H]1[C@@H]2CC[C@@]2(C)[C@H]1CC[C@]2(C)O,inactive
7,C[C@]12CC[C@H]3[C@@H](CCC4=CC(=O)CC[C@@H]43)[C@@H]1CC[C@@H]2OC(=O)CCc1ccco1,inactive
8,C[C@]12CC[C@H]3[C@@H](CCC4=CC(=O)CC[C@@H]43)[C@@H]1CC[C@@H]2OC(=O)CCC1CCCCC1,inactive

# Tested on: not listed separately
# Assay: TOX21_PR_LUC_Followup_Antagonist_viability: Viability Assessment in the Tox21 HEK293 Progesterone Receptor (PR) Antagonism Luciferase Follow-Up Assay (AID 2283940)
# Method in brief: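 Loss of CellTiter-Glo ATP signal indicates cytotoxicity in HEK293-PR-A-luc cells grown in 10% charcoal-stripped FBS medium, seeded 3,000 per well and incubated 16 h with compound at 37C.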
row,SMILES,outcome
1,O=C(CBr)Nc1ccc(Cl)cc1C(=O)c1ccccc1F,inactive
2,CC1COC2(c3ccccc3Cl)c3cc(Cl)ccc3NC(=O)CN12 (stereo not drawn),inactive
3,O=C1CN=C(c2ccccc2)c2cc(Cl)ccc2N1CC1CC1,inactive
4,Nc1ccc(Cl)cc1C(=O)c1ccccc1F,inactive
5,C[C@]12Cc3cn[nH]c3C[C@@H]1CC[C@@H]1[C@@H]2CC[C@@]2(C)[C@H]1CC[C@]2(C)O,inactive
6,C[C@]12CC[C@H]3[C@@H](CCC4=CC(=O)CC[C@@H]43)[C@@H]1CC[C@@H]2OC(=O)CCC1CCCCC1,inactive

# Tested on: not listed separately
# Assay: TOX21_PR_LUC_Followup_Agonist_viability: Viability Assessment in the Tox21 HEK293 Progesterone Receptor (PR) Agonism Luciferase Follow-Up Assay (AID 2283941);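 also: loss of signal means cytotoxicity so actives lower viability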
# Method in brief: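 Seeding: HEK293-PR-A-luc, 3,000 cells/well, 5 h at 37C. Treatment: compound in DMSO, 16 h, 37C. Read: CellTiter-Glo ATP luminescence, signal loss taken as lower viability.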
row,SMILES,outcome
1,CCC(=O)O[C@@H]1C=C2CCC3C(CCC4(C)C3CC[C@@H]4OC(=O)CC)C2CC1 (stereo partly drawn),inactive
2,O=C(CBr)Nc1ccc(Cl)cc1C(=O)c1ccccc1F,inactive
3,O=C1CN=C(c2ccccc2)c2cc(Cl)ccc2N1CC1CC1,inactive
4,Nc1ccc(Cl)cc1C(=O)c1ccccc1F,inactive
5,C[C@]12Cc3cn[nH]c3C[C@@H]1CC[C@@H]1[C@@H]2CC[C@@]2(C)[C@H]1CC[C@]2(C)O,inactive
6,C[C@]12CC[C@H]3[C@@H](CCC4=CC(=O)CC[C@@H]43)[C@@H]1CC[C@@H]2OC(=O)CCC1CCCCC1,inactive

# Tested on: not listed separately
# Assay: CCTE_Harrill_HTTr_Apoptosis_PRF_DMEM_12hr: (Pilot) CCTE's 12-hour Apoptosis Assessment for the High-Throughput Transcriptomics (HTTr) Platform, in MCF-7 cells cultured in phenol red-free DMEM + 10% charcoal-stripped fetal bovine serum, Harrill Lab (AID 2283985; active = hit-call score of the fitted dose curve at least 0.9, where 1 is the maximum; inactive = score below 0.9)
# Method in brief: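 Caspase-3/7 activity by CellEvent Green high content imaging after 12 h compound exposure (eight concentrations) in MCF-7 grown in phenol red-free DMEM plus 10% charcoal-stripped serum; DMSO as baseline.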
row,SMILES,outcome
1,CC1(C)NC(=O)N(c2ccc([N+](=O)[O-])c(C(F)(F)F)c2)C1=O,inactive
2,Nc1nc(Cl)nc2c1ncn2[C@H]1C[C@H](O)[C@@H](CO)O1,inactive
3,CCC(C)(C)C(=O)O[C@H]1C[C@@H](C)C=C2C=C[C@H](C)[C@H](CC[C@@H]3C[C@@H](O)CC(=O)O3)[C@H]21,inactive

# Tested on: not listed separately
# Assay: CCTE_Harrill_HTTr_Viability_MCF7: CCTE's 6-hour Cell Viability Assessment for the High-Throughput Transcriptomics (HTTr) Platform, in MCF-7 cells cultured in DMEM + 10% fetal bovine serum, Harrill Lab (AID 2284010; active = hit-call score of the fitted dose curve at least 0.9, where 1 is the maximum; inactive = score below 0.9)
# Method in brief: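 Eight-point concentration series, six-hour exposure. Propidium iodide exclusion imaged to assess membrane integrity as a cytotoxicity readout; bidirectional fitting was done with DMSO as negative control and activity baseline.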
row,SMILES,outcome
1,ClC1=C(Cl)[C@]2(Cl)[C@H]3[C@H]([C@H](Cl)C(Cl)[C@@H]3Cl)[C@@]1(Cl)C2(Cl)Cl (stereo partly drawn),inactive
2,COP(=S)(OC)SCC(=O)N(C)C=O,inactive
3,Cc1ccc2cc3c(ccc4ccccc43)c3c2c1CC3,inactive
4,CCCCc1c(C)nc(NCC)nc1OS(=O)(=O)N(C)C,inactive

# Tested on: not listed separately
# Assay: CCTE_Harrill_HTTr_Apoptosis_MCF7: CCTE's 6-hour Apoptosis Assessment for the High-Throughput Transcriptomics (HTTr) Platform, in MCF-7 cells cultured in DMEM + 10% fetal bovine serum, Harrill Lab (AID 2284011; active = hit-call score of the fitted dose curve at least 0.9, where 1 is the maximum; inactive = score below 0.9)
# Method in brief: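 Read-out: CellEvent Caspase 3/7 Green signal by high content imaging, gain-of-signal indicating apoptosis. MCF-7 cells, DMEM + 10% FBS, eight-point dilution series, 6 h exposure. Curves fitted bidirectionally relative to DMSO negative control.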
row,SMILES,outcome
1,ClC1=C(Cl)[C@]2(Cl)[C@H]3[C@H]([C@H](Cl)C(Cl)[C@@H]3Cl)[C@@]1(Cl)C2(Cl)Cl (stereo partly drawn),inactive
2,COP(=S)(OC)SCC(=O)N(C)C=O,inactive
3,Cc1ccc2cc3c(ccc4ccccc43)c3c2c1CC3,inactive
4,CCCCc1c(C)nc(NCC)nc1OS(=O)(=O)N(C)C,inactive
